dFosB activator: enhances mouse delta FosB homodimer DNA binding. P13346. activation, % at 25 µM. purified delta FosB, TAMRA-CDK5 oligo fluorescence polarization; percent of positive-control signal above neutral wells. 340,000 tested, 0.99% active;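 active means mean activation above about 17%, with every replicate also reaching it, limit read from the data, passing the limit was not always enough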
Target sequence (P13346 whole entry, looked up): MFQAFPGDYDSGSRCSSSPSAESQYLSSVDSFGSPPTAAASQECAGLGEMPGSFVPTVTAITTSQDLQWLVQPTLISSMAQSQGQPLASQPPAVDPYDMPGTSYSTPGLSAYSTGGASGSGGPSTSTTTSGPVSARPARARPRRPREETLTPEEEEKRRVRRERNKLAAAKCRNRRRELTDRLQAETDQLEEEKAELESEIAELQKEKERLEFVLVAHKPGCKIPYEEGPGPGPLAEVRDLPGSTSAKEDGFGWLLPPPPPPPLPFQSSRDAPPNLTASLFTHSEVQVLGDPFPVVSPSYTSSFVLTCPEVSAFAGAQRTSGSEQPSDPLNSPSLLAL
MPTP inh: blocks calcium-induced mitochondrial swelling. 360,000 tested, 1.4% active. AID 602449. inhibition, % at 10 µM. isolated mouse mitochondria, Ca2+ swelling absorbance, 30 min;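 active means inhibition of 50% or more, scaled per plate between neutral and stimulator controls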
HSP90 refold inh: inhibitors of HSP90 luciferase refolding in rabbit reticulocyte lysate; luciferase refolding luminescence, 3 h; inhibition, % at 5.6 µM; 290,000 tested, 0.91% active;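 active means inhibition above the screen-wide mean plus 3 SD, computed separately per campaign, cut at about 16% in these data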;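 further: inhibitors lower the luminescence because luciferase stays unfolded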
Platelet DG rel: modulates dense granule release in human platelets | human platelet-rich plasma, SFLLRN dense granule ATP release, luminescence | inhibition, %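 (compounds screened at 7.5 µM in platelet-rich plasma)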 | 300,000 tested, 0.22% active;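 active means mean replicate score, as percent of positive control, at or above 50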
HSF1 inhib: HSF1 inhibition | NIH3T3-HGL HSE-luciferase, MG132-induced, luminescence 8 h; hits give low values | activity change, negative = inhibition, % at 7.5 µM (by protocol) | 300,000 tested, 0.77% active;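 active means more than half of replicate wells show activity change below -50%, luminescence cut by over half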;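 further: luciferase reports HSF-1 transcriptional activity via heat shock element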
HSF1 activator: increases HSF-1 driven luciferase reporter signal; AID 504408; 300,000 tested, 1.7% active; NIH3T3-HGL HSF-1 luciferase reporter, MG132, 8 h; 100% = twice DMSO control signal; activation, % at 9 µM;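 active means mean replicate activation of at least 50% with a set share of replicates each reaching 50%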
MPTP counter: mitochondrial membrane potential, counter-screen; isolated mitochondria, Rhodamine 123 fluorescence; inhibition, % at 10 µM; 5,000 tested, 78% active; shares compounds with MPTP inh; in the data active means inhibition above about 22%
MPTP swell DR: dose response confirmation of mitochondrial permeability transition pore inhibitors | 780 tested, 58% active | shares compounds with MPTP inh | isolated mitochondria swelling, absorbance | AID 651561 | IC50, µM; in the data active means IC50 below about 20 µM
MPTP counter DR: MPTP inhibitor counter-screen activity, dose response | IC50, µM | isolated mitochondria counterscreen, fluorescence read-out | 780 tested, 49% active | shares compounds with MPTP inh; in the data active means IC50 below about 80 µM
Each line names hits and unclear results; the compound was inactive in the other large screens (follow-up assays come after a bar, where shown); ! = not active in a repeat. Most compounds without a hit are left out; they make up all but 4.9% or so of the library.

Cc1ccc(NC(=S)NNC(=O)c2cccc([N+](=O)[O-])c2)cc1Cl	MPTP inh 79 | MPTP counter 65
CCCc1ccc(Oc2cn[nH]c2-c2ccc(O)cc2O)cc1	MPTP inh 63.9 (no result: HSF1 inhib, HSF1 activator) | MPTP counter 39.3
COc1ccc(S(=O)(=O)N2N=C(C)Oc3ccccc3C2=O)cc1	none
CCOc1ccc(-n2c(C)c3c(C)nnc(C)c3c2C)cc1	none (no result: dFosB activator, HSP90 refold inh, Platelet DG rel, HSF1 inhib, HSF1 activator)
CCOC(=O)N1CCN(C(=O)CSCC(=O)Nc2nc(-c3ccc(-c4ccccc4)cc3)cs2)CC1	none
COc1cc(C2Nc3ccccc3C(=O)N2c2ccccc2OC)ccc1O (stereo unspecified)	none (no result: Platelet DG rel)
CC1CCN(C(=S)Nc2ccc(SC(F)F)cc2)CC1	none
CCc1cc(Cl)c(OC)c(C(=O)NC[C@@H]2CCCN2CC)c1O	MPTP inh 78! (no result: HSP90 refold inh) | MPTP counter inactive | MPTP swell DR 9 | MPTP counter DR inactive
CN(Cc1cccs1)c1ncnc2sccc12	MPTP inh 57 | MPTP counter 63
Cc1cc(C)cc(C(O)c2ncc(-c3ccccc3)[nH]2)c1 (stereo unspecified)	none (no result: dFosB activator, HSP90 refold inh, Platelet DG rel, HSF1 inhib, HSF1 activator)
COc1ccc(CCNCC(O)COc2ccc(OC)cc2C(C)(C)C)cc1 (stereo unspecified)	MPTP inh 80.5 | MPTP counter inactive | MPTP swell DR 6.15 | MPTP counter DR 41.1
Cc1sc2nc(CSCC(=O)N(CCC#N)c3ccccc3F)[nH]c(=O)c2c1C	none (no result: HSP90 refold inh, Platelet DG rel, HSF1 inhib, HSF1 activator)
O=C(Nc1ccncc1)Nc1cccc(C(F)(F)F)c1	MPTP inh 81 | MPTP counter 99
Cc1nn(Cc2ccccc2Cl)c2sc(C(=O)Nc3nccs3)cc12	none
CC(C)(C)N/N=C/c1cc(Cl)cc([N+](=O)[O-])c1O	MPTP inh 92.6 | MPTP counter 53.9
O=C(Cc1ccc(Cl)cc1)Nc1ncc([N+](=O)[O-])s1	MPTP inh 96 | MPTP counter 89
CNC(=S)N/N=C/c1ccc(OCC(=O)Nc2c(C)cc(C)cc2C)c(OC)c1	none
CCCCN1C(=N)N([C@@H](CCC)CN2CCC[C@H]2CN2C(N)=NC[C@@H]2Cc2ccccc2)C[C@H]1[C@H](C)CC	MPTP inh 80.8 (no result: HSP90 refold inh, Platelet DG rel, HSF1 inhib, HSF1 activator) | MPTP counter inactive
CCOC(=O)N/N=C/c1ccccc1F	none
O=C(CC[C@H]1O[C@@H](n2ccc(=O)[nH]c2=O)[C@H](O)[C@@H]1O)N[C@H](Cc1ccccc1)C(=O)NCC1CCCO1 (stereo partly specified)	none (no result: dFosB activator, HSP90 refold inh, Platelet DG rel, HSF1 inhib, HSF1 activator)
CCOC(CNc1ncnc2sc(-c3ccccc3)cc12)OCC	none
CNC(=O)COC(=O)c1cc(=O)[nH]c2ccccc12	none
O=C(NCCN1C(=O)S/C(=C\c2ccccc2F)C1=O)C1CCCN1C(=O)c1cccs1 (stereo unspecified)	none
Cc1ccc(CCNS(=O)(=O)c2cc(Br)cnc2N)cc1	none
O=C(NCCNC(=O)c1cc(OCC(F)(F)F)ccc1OCC(F)(F)F)Nc1cccc(C(F)(F)F)c1	MPTP inh 72 | MPTP counter 88
Cc1nc2ccc(NC(=O)c3ccc(Cl)c(S(=O)(=O)N(C)c4ccccc4)c3)cc2s1	MPTP inh 74.3 | MPTP counter 68.7
CNc1ncnc2c1ncn2[C@H]1CN(Cc2cccs2)C[C@@H](CO)O1	none (no result: dFosB activator, HSP90 refold inh, Platelet DG rel, HSF1 inhib, HSF1 activator)
COc1cc(/C=N/NC(=O)C2c3ccccc3Oc3ccccc32)ccc1O	MPTP inh 83.4 | MPTP counter inactive | MPTP swell DR 15.8 | MPTP counter DR inactive
Cc1nn(-c2ccccc2)c2ncc(C(=O)c3cc(Cl)ccc3O)cc12	MPTP inh 62.1 | MPTP counter 83.0
Cc1ncc(CO)c(/C=N/NC(=S)Nc2ccc(Cl)c(Cl)c2)c1O	MPTP inh 87.3 | MPTP counter 69.6
O=C(Nc1ccccc1)Nc1cccc2ccccc12	MPTP inh 70.6 | MPTP counter 75.2
Cc1cccc(C)c1OCC(=O)Nc1ncn[nH]1	none
Cc1cc(C)n(C(=O)c2sc3cc(F)ccc3c2Cl)n1	none (no result: dFosB activator, MPTP inh)
O=C(Nc1ccc([N+](=O)[O-])cc1Cl)c1cccc([N+](=O)[O-])c1	none (no result: dFosB activator, HSP90 refold inh, Platelet DG rel, HSF1 inhib, HSF1 activator)
Cc1cccc(NC(=O)/C(C#N)=C/c2ccc(Cl)cc2)n1	none
O=C(COC(=O)/C=C/c1ccc(C(F)(F)F)cc1)Nc1ccc2[nH]c(=O)[nH]c2c1	none (no result: HSP90 refold inh, Platelet DG rel, HSF1 inhib, HSF1 activator)
O=C(OCc1cn([C@@H]2CN(C(=O)C3CCCCC3)[C@@H](c3ccc(Cl)cc3)C[C@H]2O)nn1)c1ccccc1	none (no result: dFosB activator, HSP90 refold inh, Platelet DG rel, HSF1 inhib, HSF1 activator)
S=C(Nc1ccc(Br)cc1)NC1CCCC1	MPTP inh 95 | MPTP counter 97
Oc1ccc2ccccc2c1CN1CCCC1	none
COc1ccccc1OCCCCOc1ccccc1C(C)=O	MPTP inh 61 | MPTP counter 61
O=C(NNC(=O)c1ccncc1)Nc1ccc([N+](=O)[O-])cc1	MPTP inh 82.0 | MPTP counter 92.1
O=C(O)c1cncc(C#CCC2CCCCC2)c1	none
COc1cccc(C=C2SC(=S)NC2=O)c1	MPTP inh 55.6 (no result: HSP90 refold inh, Platelet DG rel, HSF1 inhib, HSF1 activator) | MPTP counter 79.2
CCN(CC)S(=O)(=O)c1cccc(NC(=O)CCSc2ccc(Cl)cc2)c1	MPTP inh 76 | MPTP counter 85
CC[N+](C)(C)CC/C=C1/c2ccccc2Sc2ccc(Cl)cc21	none (no result: dFosB activator)
CCc1ccc(Nc2cc(=O)n(C3CCCCC3)c(=O)[nH]2)cc1	MPTP inh 63 | MPTP counter 107
CN(C)S(=O)(=O)c1ccc(-c2csc(N/N=C/c3ccc(O)cc3)n2)cc1	MPTP inh 58.0 | MPTP counter 43.0
CC(=O)Nc1ccc2nc(NC(=O)C(Cl)(Cl)Cl)sc2c1	none
O=C1c2cccc(OCC(=O)N3N=C(c4cccs4)CC3c3ccc(F)cc3)c2CCN1Cc1cccnc1 (stereo unspecified)	none
